# Whole data set: some 18,000 sequences, median “log2 normalized intensity” near 0.36, cut for the highest 2% near 7.3. The list comes from a sample in which the highest values are over-represented; it also holds similar and randomly drawn sequences.
# Biological target: T1, HNF4alpha8 (COS-7 nuclear extract) (Homo sapiens, UniProt P41235-5 1-452)
# T1 sequence: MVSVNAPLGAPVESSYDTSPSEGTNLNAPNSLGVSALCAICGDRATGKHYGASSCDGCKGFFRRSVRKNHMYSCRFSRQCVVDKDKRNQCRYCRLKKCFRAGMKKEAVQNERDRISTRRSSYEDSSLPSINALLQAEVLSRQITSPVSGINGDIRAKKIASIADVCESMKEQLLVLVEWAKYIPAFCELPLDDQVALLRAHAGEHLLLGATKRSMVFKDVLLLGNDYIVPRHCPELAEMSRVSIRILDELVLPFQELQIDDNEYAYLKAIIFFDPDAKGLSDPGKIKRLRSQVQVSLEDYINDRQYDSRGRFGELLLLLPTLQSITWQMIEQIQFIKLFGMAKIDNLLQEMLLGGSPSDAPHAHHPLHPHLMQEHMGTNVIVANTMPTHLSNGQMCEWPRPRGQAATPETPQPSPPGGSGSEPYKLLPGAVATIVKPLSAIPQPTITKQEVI
# Assay: protein-binding microarray; COS-7 nuclear extract on double-stranded Agilent 4x180k PBM; binding buffer, salt, pH and temperature not given in the material; high values mean tight binding
# Conditions: chain copies: 2; label: 3' end of strand 1 on the slide; dsDNA, one strand shown
# Summary of the method: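 A human HNF4α isoform was expressed in COS-7 cells by transient CaPO4 transfection, and nuclear extracts were prepared. These were applied to a custom Agilent SurePrint G3 4x180k array carrying ~44,000 test sequences in quadruplicate as double-stranded ~60-nt oligonucleotides, and an Agilent G2565CA scanner imaged bound HNF4α at 2-µm resolution. The background-corrected, normalized gProcessedSignal from Agilent software was used as the binding signal.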
row,Sequence,binding signal [log2 normalized intensity]
1,GCATGGAATGACTTTGGGGAAATGACCTTTGCCTAGGGAGATTAGAGTATCGGTCGA,7.96
2,CCTTTTATTTTCTTATCTGCCTAGGCATTTGCCTAGGGAGATTAGAGTATCGGTCGA,1.58
3,CCTGTCCAAAGGTCATCTGTCACTCTAGATGCCTAGGGAGATTAGAGTATCGGTCGA,6.02
4,GAGTGACCTGGTATTGCAAGTATTTCACCCGCCTAGGGAGATTAGAGTATCGGTCGA,1.59
5,ATGACCTTTACCCCCATTTGGTAATGGGCCGCCTAGGGAGATTAGAGTATCGGTCGA,5.46
6,TGGTGCTATGTCCCTGACTGTGTGGCTTGCGCCTAGGGAGATTAGAGTATCGGTCGA,0.908
7,TCCTGGAACTCTGACCTTTGCCCCCAGCCTGCCTAGGGAGATTAGAGTATCGGTCGA,10.1
8,AAGACTTTGGACTTTGGACCTGAGGCTTTTGCCTAGGGAGATTAGAGTATCGGTCGA,10.3
9,AGATCTGGATATGCCTGGGGTTCCAGTTACGCCTAGGGAGATTAGAGTATCGGTCGA,0.546
10,TTCAGAAGACTTCCTGGCCTCTCTGCAAATGCCTAGGGAGATTAGAGTATCGGTCGA,-0.39
11,AACTCTCAGTTTGGCTCTTATGTCCCTCCTGCCTAGGGAGATTAGAGTATCGGTCGA,0.947
12,CTTGGGGTCAAAGTACATCCCCTAAAACATGCCTAGGGAGATTAGAGTATCGGTCGA,6.61
13,ACCCACCCACCTATGTCCTTATCCTCATTGGCCTAGGGAGATTAGAGTATCGGTCGA,0.831
14,CAATCCCATGACCTTTGTACTAATGATTTGGCCTAGGGAGATTAGAGTATCGGTCGA,6.73
15,TCTTCTCAGTGTTTTGGGTCCTACAGAACCGCCTAGGGAGATTAGAGTATCGGTCGA,0.643
16,ACACAGGACTTGATCCAGGGCAAAGGTCATGCCTAGGGAGATTAGAGTATCGGTCGA,7.91
17,GACCATGTGATGTGAAGAGTGTGGACTTTCGCCTAGGGAGATTAGAGTATCGGTCGA,4.87
18,ATCTCTAAGCTACTGAAAATGACCTTTGTTGCCTAGGGAGATTAGAGTATCGGTCGA,6.73
19,CTCCCCCACGACAGAATTGACTCTTCGTTTGCCTAGGGAGATTAGAGTATCGGTCGA,2.63
20,CAACCCATCCAACTCCTTGAGAAGTACAACGCCTAGGGAGATTAGAGTATCGGTCGA,-0.809
21,TCACCTCGCTCCCCTCCTGTCAGTTTATTTGCCTAGGGAGATTAGAGTATCGGTCGA,2.3
22,GAGACAGCTCCACAGCTGGACTTTGGCTGCGCCTAGGGAGATTAGAGTATCGGTCGA,6.17

row,Sequence,binding signal [log2 normalized intensity]
1,TCTGTCTGAGACCACTTAAGCCTGGAATTCGCCTAGGGAGATTAGAGTATCGGTCGA,-0.0786
2,GTTCAAACTTTATTTGATGATGAAGCAACAGCCTAGGGAGATTAGAGTATCGGTCGA,0.662
3,TGTCTACCCTTTTGCCCTTTGAGCTTCTGTGCCTAGGGAGATTAGAGTATCGGTCGA,5.93
4,CCTCCAGCTCTTTTGAACCCAAGGCCAAACGCCTAGGGAGATTAGAGTATCGGTCGA,2.07
5,TGGCCAAAGTTCAGTAAATCTTAGAGAACAGCCTAGGGAGATTAGAGTATCGGTCGA,2.27
6,ACTGATCTCTGGCTTGATCCCTGAACTTTGGCCTAGGGAGATTAGAGTATCGGTCGA,4.37
7,GTGCTGGTACATAGCAGGGGTTAGGTAAACGCCTAGGGAGATTAGAGTATCGGTCGA,-0.36
8,TCTTCCTTTCTATCAGCTCTCCGTGGACTTGCCTAGGGAGATTAGAGTATCGGTCGA,3.52
9,TGTCTTCTGACCTTTGGCAATATCTCCCAGGCCTAGGGAGATTAGAGTATCGGTCGA,3.96
10,AGAAGTTGGACTTTGTACATTCCAAATACGGCCTAGGGAGATTAGAGTATCGGTCGA,7.64
11,TAATCAGAGCAGGAATTCTGATCTTTGACCGCCTAGGGAGATTAGAGTATCGGTCGA,7.96
12,GTAGGGCAGAGGCCAGTTTGATCACAAGACGCCTAGGGAGATTAGAGTATCGGTCGA,-0.285
13,CACTCATGGTGTTTGCTTTGTGAAGGCTTAGCCTAGGGAGATTAGAGTATCGGTCGA,0.417
14,CCTTTGACCTTCGGCTTCCCCAGAGAAAGAGCCTAGGGAGATTAGAGTATCGGTCGA,3.38
15,CTGTGGTCATTAATTAACTTGTGTTCAGAGGCCTAGGGAGATTAGAGTATCGGTCGA,1.07
16,TGGACTTTGGTCCTGGTCAGACTTGCCACGGCCTAGGGAGATTAGAGTATCGGTCGA,5.42
17,GGTCTCCTTGCCCCACCCCCCACCCCAGAAGCCTAGGGAGATTAGAGTATCGGTCGA,6.87
18,CTGTCACACTTGCCCTTTGCCCTCACTGGTGCCTAGGGAGATTAGAGTATCGGTCGA,7.78
19,TCCTTTTATCTTACATGCCTTATCTGGTTCGCCTAGGGAGATTAGAGTATCGGTCGA,1.64
20,CCTGTTTGACCTTCGAACCCTTGCCATTTAGCCTAGGGAGATTAGAGTATCGGTCGA,7.81
21,CCTAAGCCTTATTATCTGCTTTTATGACCTGCCTAGGGAGATTAGAGTATCGGTCGA,3.51
22,ACACTTGCCCTTTGCCCTCACTGGTAGAAGGCCTAGGGAGATTAGAGTATCGGTCGA,5.8

row,Sequence,binding signal [log2 normalized intensity]
1,TCTAAGGCAAAACACCCCTTTCACTTCTTCGCCTAGGGAGATTAGAGTATCGGTCGA,0.915
2,GGGTGGGGTGCTGCCTTTCCTGTGACTTTTGCCTAGGGAGATTAGAGTATCGGTCGA,2.09
3,CCCCCAAGGCATGGGACCTTTGCCCTTCTTGCCTAGGGAGATTAGAGTATCGGTCGA,6.71
4,TTTCTGCTCTCAACTAGAGATAAACTTTTGGCCTAGGGAGATTAGAGTATCGGTCGA,0.481
5,TGTGACAGAAGTCATGTCTCATTGCCCCTTGCCTAGGGAGATTAGAGTATCGGTCGA,4.58
6,CACAAACATACAACCATCAAAGGTCACTTTGCCTAGGGAGATTAGAGTATCGGTCGA,4.93
7,TCTTAACATCAGAAGTTGGACTTTGTACATGCCTAGGGAGATTAGAGTATCGGTCGA,9.76
8,GCATTAACATCAACATGGACTTTGAGTCATGCCTAGGGAGATTAGAGTATCGGTCGA,6.9
9,TCCTGATCTTTGACCTGGAGCATGACCCTTGCCTAGGGAGATTAGAGTATCGGTCGA,5.6
10,TGATCCATTCTACCCCTGTGGTTGACCTTTGCCTAGGGAGATTAGAGTATCGGTCGA,8.51
11,AGAGCAAGGGTCAAGGGTCATTTGTTTTTAGCCTAGGGAGATTAGAGTATCGGTCGA,6.31
12,GTGACGGAGGTGACCTTTGGTTGTCCTTACGCCTAGGGAGATTAGAGTATCGGTCGA,4.94
13,CTCATGTGGTCCTAAGACTGACCTTTGATCGCCTAGGGAGATTAGAGTATCGGTCGA,10.6
14,TATGACCTTTGCTTTTCAAGATTTTACCTAGCCTAGGGAGATTAGAGTATCGGTCGA,2.72
15,TATCTTGTGACCTTTGACTCATTATCCCCCGCCTAGGGAGATTAGAGTATCGGTCGA,7.09
16,TCTTTGCCCTCTTGGTATCAGCTTTGAGACGCCTAGGGAGATTAGAGTATCGGTCGA,1.91
17,CTAGTTCATTAAACATGTTTACTCTGGTCCGCCTAGGGAGATTAGAGTATCGGTCGA,1.59
18,CACATGCTATTATTTTCCATCAGTGGACTTGCCTAGGGAGATTAGAGTATCGGTCGA,3.95
19,AACTTTTCCATGTCCAAAGGTCTTCATGAGGCCTAGGGAGATTAGAGTATCGGTCGA,4.33
20,TACCTTTCCTGCATTAACATCAACATGGACGCCTAGGGAGATTAGAGTATCGGTCGA,2.03
21,GAGACTTTGGACTTTGGACTTGGGACTTTCGCCTAGGGAGATTAGAGTATCGGTCGA,9.81
22,AATTGACCTTTGATCACTCATGGGCAAGATGCCTAGGGAGATTAGAGTATCGGTCGA,6.41

row,Sequence,binding signal [log2 normalized intensity]
1,AATGTGTGTTCTGCTGCCATTGGATGGAATGCCTAGGGAGATTAGAGTATCGGTCGA,1.51
2,CTTTAGGACTTTGAACCTTGGGTCTGTAATGCCTAGGGAGATTAGAGTATCGGTCGA,6.82
3,CTTGGCACTTAGCACAAGTGACTATTCTGGGCCTAGGGAGATTAGAGTATCGGTCGA,0.0244
4,TCAGATGAGACTTTGGACTTTTGAACTAAGGCCTAGGGAGATTAGAGTATCGGTCGA,7.23
5,AATTCATCTCTAAGCTACTGAAAATGACCTGCCTAGGGAGATTAGAGTATCGGTCGA,3.88
6,TTTATCCTTTTTTGAAGGTTAAAGTCCATTGCCTAGGGAGATTAGAGTATCGGTCGA,7.82
7,AGCTACTAGCAAATCTGCCCAACCTTTGCCGCCTAGGGAGATTAGAGTATCGGTCGA,2.1
8,AGCCTCTCACAGTAGCCCAGGTCCTTTGGTGCCTAGGGAGATTAGAGTATCGGTCGA,0.598
9,AGATTTGAATATGTACATGGACTTTGAACCGCCTAGGGAGATTAGAGTATCGGTCGA,10.6
10,TTTAAAAACTTATCTTGTGACCTTTGACTCGCCTAGGGAGATTAGAGTATCGGTCGA,8.96
11,GCAGAAGGTGTTTCAGATGGACCAAAGGTCGCCTAGGGAGATTAGAGTATCGGTCGA,6.13
12,TCCTTCAGCGTGAACTTTGACATGAGAGAAGCCTAGGGAGATTAGAGTATCGGTCGA,4.21
13,CATCTGGGCAAGGTGTCAACCTTCATTCTCGCCTAGGGAGATTAGAGTATCGGTCGA,0.575
14,AACCTCCTTTGAGATAGCTATGATTATCCTGCCTAGGGAGATTAGAGTATCGGTCGA,-0.867
15,CTGTTTGACCAAAGCTACTCATCATGAACTGCCTAGGGAGATTAGAGTATCGGTCGA,0.948
16,GAGAGTTCCCTTGGAATGCCAGATGACCTTGCCTAGGGAGATTAGAGTATCGGTCGA,4.6
17,ATTCCTAAGTTCCAAAGGCCATCCACATTCGCCTAGGGAGATTAGAGTATCGGTCGA,2.4
18,CCTCCAGGCCCCAGCCACGCCCTCTAACCCGCCTAGGGAGATTAGAGTATCGGTCGA,3.33
19,CTCATGTGGTCCTAAAATTGACCTTTGATCGCCTAGGGAGATTAGAGTATCGGTCGA,11
